# Test results taken from PubChem BioAssay (NCI).
# This is part of a sample that, as a whole, favours compounds with a hit. Of some 83,000 tested, about 20% had one in any assay.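 Note: values are percent growth. 100 is the growth of untreated cells, values between 100 and 0 indicate rising inhibition; between -100 and 0 indicates cell death.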 A number with no mark means an inactive call. Activity calls are given as the source filed them. The calls were made as follows: active = growth percent below 10; inactive = the rest.
# Columns and labels:
# Assay in all cases: NCI-60 one-dose screen, 48 h (100 = growth as untreated, 0 = no growth, -100 = all killed)
# Settings in all cases: 10 µM unless noted
# HCT-15 colon = system: HCT-15 colon
# HT29 colon = system: HT29 colon
# SNB-75 CNS = system: SNB-75 CNS
# SNB-19 CNS = system: SNB-19 CNS
# U251 CNS = system: U251 CNS
# PC-3 prostate = system: PC-3 prostate
# SK-MEL-5 melanoma = system: SK-MEL-5 melanoma
# UACC-62 melanoma = system: UACC-62 melanoma
# LOX IMVI melanoma = system: LOX IMVI melanoma
# SK-MEL-28 melanoma = system: SK-MEL-28 melanoma
Structure (SMILES),growth (HCT-15 colon),growth (HT29 colon),growth (SNB-75 CNS),growth (SNB-19 CNS) [%],growth (U251 CNS),growth (PC-3 prostate),growth (SK-MEL-5 melanoma),growth (UACC-62 melanoma),growth (LOX IMVI melanoma),growth (SK-MEL-28 melanoma)
CCOc1ccc(C2N(c3cc(OC)c(OC)c(OC)c3)C(=O)C2(F)F)cc1 (stereo not given),22.6%,12.3%,55.9%,54.1,36.2%,37.3%,6.76% (active),51.6%,27.6%,66.8%
COc1ccc2[nH]c(=O)c(/C=C/C(=O)c3ccccc3OC)cc2c1,11.3%,7.17% (active),-11.5% (active),17,5.14% (active),22.1%,25.2%,25.7%,10.2%,50.5%
Nc1ccc(C(=O)Nc2cccc(C(=O)Nc3ccc4c(O)c(N=Nc5ccc(N=Nc6ccc(S(=O)(=O)O)cc6)cc5)c(S(=O)(=O)O)cc4c3)c2)cc1,102%,97.6%,85.7%,107,107%,98.2%,107%,98.6%,94.7%,99.7%
NC[C@@H]1CCN(c2cc3c(cc2F)c(=O)n(N)c(=O)n3Cc2ccc(-c3ccccc3)cc2)C1,50.1%,30.4%,77.9%,102,64.5%,71.4%,72.4%,94.6%,78.9%,113%
O=c1[nH]c2ccccc2cc1-c1nc2ccncc2[nH]1,85.9%,84.5%,58.3%,82.5,83.7%,74%,86.7%,80.3%,82.1%,95.7%
COc1cc(-c2csc(NC(=O)Nc3ccc(Cl)cc3)n2)cc(OC)c1OC,20.1%,36.1%,36.5%,24.3,25.4%,3.63% (active),-37.8% (active),-7.54% (active),24.7%,41.1%
CCOC(=O)C1=C(C)n2nc(CC#N)c(C#N)c2NC1c1ccc(Cl)cc1 (stereo not given),97.1%,111%,86.1%,106,107%,91.3%,98.3%,94.4%,94.7%,101%
O=C(O)c1cn(C2CC2)c2cc(N3CCN(C(=O)CSc4nnc(-c5ccc(Cl)cc5)n4-c4ccccc4)CC3)c(F)cc2c1=O,104%,97.2%,95.8%,91.3,101%,93.7%,98.8%,91.3%,72.3%,109%
O=C(Nc1cc(=O)[nH]c(=O)[nH]1)C(Cl)Cl,103%,102%,96.9%,99,99.5%,92%,102%,88.9%,100%,111%
COc1c(O)cc2oc3cc(O[C@@H]4OC(C)[C@@H](O)[C@H](O)C4O)c(CC=C(C)C)c(O)c3c(=O)c2c1CC=C(C)C (stereo not given in full),85.1%,84.3%,88.9%,102,86.6%,74.9%,91%,96.9%,89.3%,105%
Cc1c(Cl)cccc1NC(=O)c1sc2nc3c(cc2c1N)COCC3,19.6%,5.9% (active),19.4%,26.5,22.6%,30.3%,23.9%,31.1%,35.5%,58.6%
CNc1cccc2c1C(=O)c1cccc(N)c1C2=O,58.6%,71.2%,71.5%,84.2,29.6%,40.7%,88%,77.3%,79.1%,96.3%
CCCn1c(N)c(C(N)=O)sc1=S,90.6%,106%,82.9%,97.2,97.4%,96%,111%,97.9%,93.7%,105%
Oc1ccccc1-c1nc2c3ccccc3c3ccccc3c2o1,92.1%,106%,89.7%,95.7,82%,77.8%,98.6%,88.4%,90.6%,117%
COc1cc2nc3c(=O)n(CCN(C)C)cnn3c(=O)c2cc1OC,103%,101%,76.4%,105,107%,102%,98.7%,101%,97.9%,102%
NC(N)=NC(N)=Nc1cc2ccccc2c2ccccc12,57.8%,12.6%,57.7%,35.8,33.8%,24.4%,45.6%,43.6%,16.5%,55.9%
S=C(Nc1ccccc1)c1ccccn1,96.8%,86.4%,97.3%,97.5,95.2%,92.2%,102%,90.3%,85.9%,104%
Nc1c(C(=O)Nc2ccccn2)sc2nc3c(cc12)C(=O)CCC3,28.5%,12.4%,8.84% (active),28.2,29.5%,37.9%,17.1%,34.9%,44.4%,56.4%
Cc1[nH]c2ncnc(Oc3ccc(NC(=O)Nc4ccc(Cl)c(C(F)(F)F)c4)cc3)c2c1C,48.3%,50.2%,88.1%,73.4,52.5%,35%,65.9%,55.8%,43.4%,59.7%
C=C1C(=O)O[C@H]2[C@H]1CC/C(COC(=O)CCC(=O)OC/C1=C/CC[C@@]3(C)O[C@H]3[C@H]3OC(=O)C(=C)[C@@H]3CC1)=C\CC[C@@]1(C)O[C@@H]21,0.631% (active),27.2%,76.5%,94.3,72.9%,60%,61.4%,13.2%,26.2%,4.61% (active)
CCOC(=O)c1c(C)nc2c(c1N)/C(=C/c1cccs1)C(=O)N2c1ccc(OC)cc1,72.8%,51.3%,30.6%,42.2,12.4%,35%,45.7%,38.3%,37.6%,37%
CCOC(=O)c1cnn(-c2nc(-c3ccc(F)cc3)c(C#N)c(N3CCOCC3)n2)c1N,101%,92%,82.2%,95.1,95.3%,95.1%,96.6%,90.8%,106%,111%
COc1ccc(-c2[nH]c3ccccc3c2C=C(C#N)C#N)cc1,18%,10.3%,0.534% (active),67,27.8%,19.1%,2.62% (active),15.2%,31.4%,44.5%
CCCCn1c(=O)c(/C=C/C(=O)/C=C/c2cc3ccccc3n(CCCC)c2=O)cc2ccccc21,1.62% (active),-88.9% (active),48.8%,16.2,-48.3% (active),1.47% (active),-74.5% (active),-43.8% (active),-80.3% (active),-8.48% (active)
COc1cc2cc(c1Cl)N(C)C(=O)C[C@H](OC(=O)[C@H](C)N(C)C(=O)CCS)C[C@]1(C)O[C@H]1[C@H](C)[C@@H]1C[C@@](O)(NC(=O)O1)[C@H](OC)/C=C/C=C(\C)C2,11.2%,0.342% (active),21%,34,10.2%,22%,-33.1% (active),36.8%,13.6%,57.2%
CC[C@H](Nc1ncnc2nc[nH]c12)c1nc2cccc(CC(=O)c3ccc(C(=O)NO)cc3)c2c(=O)n1-c1ccccc1,102%,82%,56.3%,93.2,89.3%,73.6%,96.6%,79.9%,91.7%,90.2%
